Drawing on PubChem BioAssay (NCI), this text covers growth for nine compounds.

What all share (experiment): NCI-60 one-dose screen, 48 h (100 = growth as untreated, 0 = no growth, -100 = all killed)
Conditions in all cases: 10 µM unless noted

Assay [1] concerns SR leukemia.
Assay [2] concerns RPMI-8226 leukemia.
Assay [3] concerns OVCAR-8 ovarian.
Assay [4] relates to OVCAR-5 ovarian.
Assay [5] has as its system OVCAR-4 ovarian.
For assay [6], the system named is SK-OV-3 ovarian.
Assay [7] deals with IGROV1 ovarian.
Assay [8] relates to OVCAR-3 ovarian.
Assay [9] deals with HS 578T breast.
For assay [10], the system named is NCI/ADR-RES ovarian.
Assay [11] has as its system T-47D breast.
In assay [12] the test system is BT-549 breast.
In assay [13] the test system is MDA-MB-435 melanoma.
In assay [14] the test system is SW-620 colon.
Assay [15] deals with MCF7 breast.
The subject of assay [16] is HCT-116 colon.
Assay [17] deals with HCC-2998 colon.
Assay [18] concerns KM12 colon.

Structures are written as SMILES. This is part of a sample that, as a whole, favours compounds with a hit. Of some 83,000 tested, about 20% had one in any assay.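 96-well plates, one dose, 48 hours. Percent growth reported; active if below 10.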 Unmarked numbers belong to inactive results. Active and inactive are the calls of the source.

On to `Clc1cccc(/C=N/Nc2nc(N/N=C/c3cccc(Cl)c3Cl)nc(N3CCCCC3)n2)c1Cl`, for which the growth in [1] was 33.4%; in [2], 93.4%; in assay [3], 72.9%; in [4] it was 94%; in [5], 71.5%; in assay [6], 105%. The growth in [7] was 79.6%; in assay [8], 8.19% (active); in assay [9], 85%; in assay [10], 67.4%; in [11], 48.3%; in [12], 97.3%. For the same compound, the growth in assay [13] is 68.8%; in assay [14], 42.6%; in assay [15] it was 71.2%; in assay [16] it was 48.8%; in assay [17] it was 97.4%; in [18] it was 67.2%.

Consider `CS(=O)(=O)Nc1cc(-c2ccc3ncc(C#N)c(NCc4ccccc4F)c3c2)cnc1Cl`, for which the growth in assay [1] was 3.57% (active); in [2], -22% (active); in assay [3], 7.93% (active); in assay [4] it was 16.8%; in assay [5] it was 12.6%; in assay [6], -13.7% (active). Further, the growth in assay [7] was -29.1% (active); in [8], 3.41% (active); in assay [9] it was -22% (active); in assay [10], 25%; in [11], 3.78% (active); in [12] it was -8.8% (active). Moreover, the growth was 6.84% (active) in assay [13]; 8.38% (active) in [14]; 4.76% (active) in [15]; 4.1% (active) in [16]; -1.68% (active) in [17]; 11.5% in assay [18].

`C[C@H]1c2[nH]c3ccccc3c2C[C@H]2C(=O)N(CCCCCCC(=O)NO)CC(=O)N21`: the growth in [1] was 30.8%; in [2], 73.8%; in [3], 64.5%; in assay [4], 80.7%; in [5] it was 97.1%; in [6], 101%. The growth is 93% in assay [7]; 79.9% in assay [8]; 66.7% in [9]; 106% in [10]; 61% in assay [11]; 96.5% in assay [12]. The growth is 84% in [13]; 80.5% in assay [14]; 70.8% in assay [15]; 72.8% in [16]; 114% in [17]; 84.1% in assay [18].

As to `CCN(CC)CCn1c2ccc(O)cc2c2sc3cc(OC)ccc3c(=O)c21`, the growth in assay [1] was -13.4% (active); in [2] it was -13.1% (active); in assay [3], 19.3%; in assay [4] it was 44.7%; in assay [5], 28.2%; in [6], 74.7%. Also, the growth in assay [7] was 19.2%; in assay [8], 41.8%; in assay [9], 63.6%; in assay [10] it was 20.8%; in assay [11], 59.3%; in assay [12], 68.1%. The growth in [13] is 19.4%; in assay [14], -50.8% (active); in assay [15], -55.2% (active); in [16] it was -46% (active); in assay [17], 36.6%; in [18], 25%.

For the compound `O=C1Nc2ccccc2/C1=C/c1ccc(CO)n1-c1ccc(Cl)cc1`, the growth was 35.5% in assay [1]; 53.2% in assay [2]; 85.9% in assay [3]; 89.8% in assay [4]; 89.9% in assay [5]; 80% in assay [6]. The growth in assay [7] was 48.1%; in [8], 31.7%; in assay [9], 59%; in assay [10], 33.9%; in assay [11] it was 62.9%; in assay [12], 55.3%. Besides, the growth in assay [13] was -25.5% (active); in assay [14], 32.4%; in assay [15], 24.1%; in assay [16], 23.8%; in [17] it was 78.3%; in assay [18] it was 13.4%.

With `CCN(CC)c1ccc2c(c1)Oc1nc(N)c(C#N)c(N)c1C2Sc1ccc(F)cc1` (configuration not stated), the growth is -9.13% (active) in [1]; -25.7% (active) in [2]; -31.1% (active) in assay [3]; -92.5% (active) in assay [4]; -29.3% (active) in [5]; -7.03% (active) in assay [6]. Also, the growth was -77.9% (active) in assay [7]; -69.4% (active) in assay [8]; -4.5% (active) in [9]; -9.25% (active) in assay [10]; -35% (active) in assay [11]; 56.1% in [12]. Moreover, the growth is -17.5% (active) in assay [13]; -80.2% (active) in assay [14]; -85.5% (active) in assay [15]; -81.4% (active) in [16]; -90.9% (active) in assay [17]; -74.1% (active) in assay [18].

With `Cc1ccc(NC(=O)CNc2cc(C(N)=O)cc(F)c2C)c(Cl)c1`, the growth in assay [1] was 95.2%; in assay [2], 90.6%; in assay [3] it was 99.9%; in assay [4] it was 87.9%; in [5], 75.2%; in assay [6], 104%. Besides, the growth in [7] was 70.6%; in assay [8], 111%; in assay [9], 92.8%; in assay [10], 105%; in assay [11], 104%; in [12], 102%. Also, the growth is 97.4% in assay [13]; 96.8% in assay [14]; 87.2% in assay [15]; 96.3% in assay [16]; 122% in [17]; 99.1% in assay [18].

With `COc1ccc(COc2ccc(/C=C3\C(=O)Nc4ccccc43)cc2OC)cc1`, the growth was 102% in assay [1]; 104% in assay [2]; 101% in [3]; 99.9% in [4]; 99.8% in [5]; 119% in assay [6]. Also, the growth was 107% in assay [7]; 115% in [8]; 105% in [9]; 106% in assay [10]; 113% in assay [11]; 92.1% in assay [12]. For the same compound, the growth in assay [13] was 106%; in [14], 99.1%; in assay [15] it was 94%; in assay [16], 108%; in assay [17], 102%; in assay [18], 104%.

Turning to `CCCn1cnc2c(c1=N)C(c1ccc(Cl)cc1)c1sc3c(C)cccc3c1O2` (configuration not stated), the growth in assay [1] was 12.6%; in assay [2] it was 1.37% (active); in assay [3] it was 23.5%; in assay [4] it was 34.2%; in [5], 89.2%; in assay [6] it was 44.2%. For the same compound, the growth in assay [7] was 23.7%; in assay [8] it was 2.26% (active); in assay [9] it was 15.4%; in assay [10], 7.18% (active); in assay [11], 45.9%; in assay [12], 18%. Moreover, the growth in [13] was -40% (active); in [14] it was 25.8%; in assay [15], 17.4%; in [16], 9.34% (active); in assay [17] it was 15.3%; in assay [18], 10.9%.
